This is a sample that favours compounds with a hit; in the whole collection about 1.7% have one here.
EBNA-1 inhibitor – blocks EBNA-1 binding to DNA | EBNA-1 DNA binding, fluorescence polarization | inhibition, % at 14.8 µM | hit rate 0.34% among 300,000 | AID 1950; in the data active means inhibition above about 28%
GSTO1 inh – GSTO1 inhibition, counter-screen for RBBP9 inhibitors | P78417 | recombinant GSTO1, activity-based probe fluorescence polarization | inhibition, % at 5.96 µM | hit rate 1.1% among 300,000 | AID 1974;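 active means inhibition above the campaign mean inhibition plus 3 SD, cut at about 35% in these data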;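 further: 0% = GSTO1-1 with DMSO and 100% = wells lacking GSTO1-1 enzyme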
PAD4 FP inh – blocks human protein arginine deiminase 4 | Q9UM07 | recombinant PAD4, RCA probe fluorescence polarization | inhibition, % at 6.36 µM | hit rate 0.41% among 330,000;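 active means percent inhibition above a cutoff equal to the mean of all tested compounds plus 3 SD, cut at about 15% in these data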;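 further: 0% = PAD4 with RCA probe and DMSO and 100% = probe without PAD4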
LYPLA1 counter – counter-screen for PME1 inhibitors: inhibitors of human LYPLA1; hit rate 0.16% among 320,000; AID 2174; inhibition, % at 5.9 µM; recombinant LYPLA1, FP-Rh probe fluorescence polarization;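 active means inhibition above the mean of all tested compounds plus 3 SD, set per campaign, cut at about 14% in these data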;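 further: inhibitors block serine hydrolase probe labeling of LYPLA1 so polarization falls; 0% = enzyme with DMSO and 100% = wells lacking LYPLA1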
ZTA DNA inh – counter-screen for EBNA-1 inhibitors: inhibitors of Epstein-Barr virus ZTA; ZTA-DNA binding, fluorescence polarization; inhibition, % at 11 µM; hit rate 0.15% among 320,000; in the data active means inhibition above about 33%
LYPLA2 inh – LYPLA2 (human) inhibition in PME1 counter-screen; O95372; recombinant LYPLA2, FP-Rh probe fluorescence polarization; inhibition, % at 5.9 µM; hit rate 0.38% among 320,000;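 active means inhibition above the screen-wide mean plus 3 SD, limit set per campaign, cut at about 26% in these data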;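 further: 0% = LYPLA2 with DMSO and 100% = wells lacking LYPLA2 enzyme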
GSTO1 confirm – confirmation of human GSTO1 inhibitors; AID 2176; recombinant GSTO1, probe fluorescence polarization; inhibition, % at 5.96 µM; shares compounds with GSTO1 inh; hit rate 54% among 2,400;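 active means inhibition above the primary screen's cutoff, its mean inhibition plus 3 SD, cut at about 35% in these data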;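 further: loss of polarization as inhibitors block binding of rhodamine sulfonate ester activity probe; 0% = GSTO1 with DMSO and 100% = wells lacking GSTO1 enzyme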
Numbers without * were called inactive.

How did Cc1c(N(C)C)c(=O)n(-c2ccccc2)n1C do in these assays?
PAD4 FP inh: -2; LYPLA1 counter: -1; ZTA DNA inh: 2; LYPLA2 inh: -1

How did CCC1=NNc2cccc3c(OC)ccc1c23 do in these assays?
EBNA-1 inhibitor: -6; GSTO1 inh: 73*; PAD4 FP inh: 37*; LYPLA1 counter: 7; ZTA DNA inh: 19; LYPLA2 inh: 10; GSTO1 confirm: 27

How did COc1cccc(N=Nc2c(=O)[nH]n3c(C)cc(C)nc23)c1 do in these assays?
EBNA-1 inhibitor: 0; GSTO1 inh: 38*; PAD4 FP inh: -9; LYPLA1 counter: -1; ZTA DNA inh: -10; LYPLA2 inh: 3; GSTO1 confirm: 3

Results for Cc1nn(Cc2ccc(Cl)cc2Cl)c(C)c1NC(=O)CCl ?
EBNA-1 inhibitor: 5; GSTO1 inh: 97*; PAD4 FP inh: -4; LYPLA1 counter: 3; ZTA DNA inh: 14; LYPLA2 inh: -1; GSTO1 confirm: 97*

Results for O=S(=O)(c1ccccc1)c1cc(O)ccc1O ?
EBNA-1 inhibitor: 2; GSTO1 inh: 64*; PAD4 FP inh: 2; LYPLA1 counter: -5; ZTA DNA inh: -2; LYPLA2 inh: -1; GSTO1 confirm: 9

Results for COc1ccc(CNC(=O)c2cccnc2)cc1 ?
EBNA-1 inhibitor: 7; GSTO1 inh: 3; PAD4 FP inh: -2; LYPLA1 counter: 3; ZTA DNA inh: 2; LYPLA2 inh: 3

Results for COCCNC(=O)C(=O)N/N=C(\C)CC(=O)Nc1ccc(Cl)cc1Cl ?
EBNA-1 inhibitor: -12; GSTO1 inh: 71*; PAD4 FP inh: -3; LYPLA1 counter: 0; ZTA DNA inh: 0; LYPLA2 inh: -2; GSTO1 confirm: 8

How did O=C(NCc1ccc2c(c1)OCO2)c1nnc(Cc2ccc(Cl)cc2)o1 do in these assays?
EBNA-1 inhibitor: 3; GSTO1 inh: 59*; PAD4 FP inh: -2; LYPLA1 counter: 4; ZTA DNA inh: -6; LYPLA2 inh: 2; GSTO1 confirm: 1

What do the screens show for `COc1ccc(C(C(=O)NC(C)(C)C)N(C(=O)CNC(=O)c2cccs2)c2cccnc2)cc1OC` (stereo not drawn)?
EBNA-1 inhibitor: -9; GSTO1 inh: -9; PAD4 FP inh: -4; LYPLA1 counter: -1; ZTA DNA inh: -9; LYPLA2 inh: 1

What do the screens show for `COc1cccc(-c2[nH]nc3c2C(c2ccsc2)C(C#N)=C(N)O3)c1` (stereo not drawn)?
EBNA-1 inhibitor: 3; GSTO1 inh: 51*; PAD4 FP inh: 6; LYPLA1 counter: 4; ZTA DNA inh: -11; LYPLA2 inh: 6; GSTO1 confirm: 33

How did Cc1cccc(NC(=O)CN2C(=O)N/C(=C/c3ccc(C)o3)C2=O)c1 do in these assays?
EBNA-1 inhibitor: -1; GSTO1 inh: -4; PAD4 FP inh: -5; LYPLA1 counter: 0; ZTA DNA inh: 4; LYPLA2 inh: 3

Results for Nc1cc(=O)[nH]c(SCc2ccc(Cl)cc2Cl)n1 ?
EBNA-1 inhibitor: 7; GSTO1 inh: -14; PAD4 FP inh: 1; LYPLA1 counter: -5; ZTA DNA inh: 3; LYPLA2 inh: -3

Results for COc1ccc(C(=O)Nc2ccc(O)c3ccccc23)cc1 ?
EBNA-1 inhibitor: -14; GSTO1 inh: 49*; PAD4 FP inh: -8; LYPLA1 counter: 2; ZTA DNA inh: -10; LYPLA2 inh: 5; GSTO1 confirm: 6

Results for O=C(Nc1ccc(N2CCN(C(=O)c3ccco3)CC2)cc1)c1cccnc1Cl ?
EBNA-1 inhibitor: 5; GSTO1 inh: 1; PAD4 FP inh: 0; LYPLA1 counter: -1; ZTA DNA inh: -7; LYPLA2 inh: 16

Results for Nc1c(S(=O)(=O)O)cc(NC(=O)c2ccccc2)c2c1C(=O)c1ccccc1C2=O ?
EBNA-1 inhibitor: 19; GSTO1 inh: 41*; PAD4 FP inh: 4; LYPLA1 counter: 14; ZTA DNA inh: 16; LYPLA2 inh: 16; GSTO1 confirm: 63*

What do the screens show for `CCn1nc(C)cc1C(=O)N1CCCC(Nc2ccc(F)c(F)c2)C1` (stereo not drawn)?
EBNA-1 inhibitor: -6; GSTO1 inh: -2; PAD4 FP inh: 2; LYPLA1 counter: 3; ZTA DNA inh: 5; LYPLA2 inh: 10

High-throughput results as filed in PubChem BioAssay.
